Assay outcomes as filed in PubChem BioAssay.
BAZ2B block = inhibitors of human BAZ2B bromodomain | AlphaScreen BAZ2B-H3K14Ac peptide displacement | Q9UIF8 | 360,000 tested, 4.4% active | Potency, µM (doses to about 114 µM), for inactives: at the top dose activity change, negative = inhibition, hits mostly inhibitors; also: % is scaled to controls: 0 for no effect and ±100 for the full control effect; nearly all actives have a fitted effect of over 60% in size
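In this displacement format the biotinylated H3(5-23) peptide acetylated at Lys14 serves as ligand at 50 nM, with BAZ2B at 50 nM in PBS pH 7.4 containing 0.01% Tween-20. Donor and acceptor beads are 10 ug/mL final.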
JMJD2A Tudor inh = blocks the human JMJD2A Tudor domain. O75164. AlphaScreen JMJD2A-Tudor / H3K4me3 peptide binding. Potency, µM (titrated, usually from 114 µM), inactives show at the highest dose activity change, negative = inhibition, actives largely listed as inhibitors. 390,000 tested, 4.4% active. AID 504339; also: % is scaled to controls: 0 for no effect and ±100 for the full control effect; nearly all actives have a fitted effect of over 50% in size
HP1b chromo inh = blocks HP1-beta chromodomain binding to methylated histone tails | P83916 | AlphaScreen HP1-beta / biotin-H3K9me3 peptide binding | Potency, µM (titrated, usually from 114 µM), inactives show at the highest dose activity change, negative = inhibition, actives largely listed as inhibitors | 390,000 tested, 0.56% active; also: nearly all actives have a fitted effect of over 70% in size
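Compound inhibition of the preformed complex between 50 nM HP1-beta and 50 nM biotinylated H3K9me3 peptide was read by AlphaScreen. Buffer was PBS pH 7.4 with 0.01% Tween-20. Incubations ran 30 min at room temperature, with 10 ug/mL donor/acceptor beads.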
G9a block = inhibitors of human histone lysine methyltransferase G9a | AID 504332 | Potency, µM (doses to about 102 µM), for the others: top-dose activity, negative = inhibition, hits mostly inhibitors | 350,000 tested, 8.8% active | G9a H3K9 monomethylation, AlphaScreen, 2 h | Q96KQ7; also: % is scaled to controls: 0 for no effect and ±100 for the full control effect; nearly all actives have a fitted effect of over 75% in size
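Quantitative HTS format: methyltransferase activity on a biotin-tagged H3K9 peptide is measured by AlphaScreen, using a rabbit anti-monomethyl-H3K9 antibody with streptavidin donor and anti-IgG acceptor beads. Final levels are 20 nM enzyme, 500 nM peptide, 20 uM SAM; 2 h RT.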
Sfp PPTase inh = Sfp phosphopantetheinyl transferase inhibition. Potency, µM, inactives show largest response in the series, negative = inhibition, most hits filed as inhibitors. AID 1490. Biochemical Sfp PPTase activity, qHTS. 310,000 tested, 3.5% active;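 also: the enzyme is Sfp with the accession as filed and its product quenches rhodamine fluorescence; 0% = enzyme reaction without inhibitor and -100% = no enzyme wells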
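With Hepes-Na pH 7.6 buffer containing 10 mM MgCl2, Sfp (15 nM) modified BHQ-2-YbbR (12.5 uM) using rhodamine-CoA (5 uM). Two reads 30 minutes apart at 525/598 nm yielded each well's rate.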
An asterisk follows results filed as active; ? = inconclusive; nt = not tested or not shown; [ ] = dose if it differs, or a comment. The list is not random: actives were taken first. Their share in the collection is about 12%. Calls follow the shape of the dose curve; as a rule, active = well fitted curve in the direction sought with a large enough effect; inconclusive = small, poorly fitted or top-dose-only effect, or another doubt; inactive = no such curve, though single readings can be large; an effect the other way counts as inactive or inconclusive. Potency is read from the fitted curve at half-maximal effect.

SMILES	BAZ2B block	JMJD2A Tudor inh	HP1b chromo inh	G9a block	Sfp PPTase inh
O=C(/C=C/c1cccc([N+](=O)[O-])c1)NCCN1C(=O)S/C(=C\c2cccnc2)C1=O	?	-10%	52%	8%	0%
Cn1c(N)c(C(=O)CSc2n[nH]c(-c3ccccc3)n2)c(=O)n(C)c1=O	8%	-24%	25%	5%[12.7 µM]	nt
COc1ccc(CC(=O)NNC(=S)NC(=O)c2cccnc2)cc1	11%	20µM*	15%	nt	?
COc1cc(NC(=O)C(CCS(C)(=O)=O)N2Cc3ccccc3C2=O)cc(OC)c1OC (configuration not stated)	?	-14%	19%	?	nt
CC1CCN(C(=S)NC(=O)c2cccc([N+](=O)[O-])c2)CC1	-25%	-28%	24%	71µM*	11%
CN(C)CCN(C(=O)c1ccc2c(c1)OCCO2)c1nc2cc3c(cc2s1)OCO3	?	?	-25%	nt	-10%
COc1ccc(CCCNC(=O)CC#N)cc1OC	4%	-14%[11.4 µM]	21%	21%	18%
N#Cc1cc([N+](=O)[O-])ccc1N1CCCC1	-31%	?	?	-5%	1%
O=C(CC1(O)C(=O)N(CCc2ccccc2)c2ccc(Br)cc21)c1ccccc1 (configuration not stated)	-8%	-25%	9%	-39%[59 µM]	nt
CCn1cnc2cc(NS(=O)(=O)c3ccc(C)cc3)ccc21	-30%	-14%	22%	-43%[59 µM]	15%
CN(c1ccccc1)S(=O)(=O)c1nnc(NC(=O)COc2ccccc2)s1	-25%	-26%	50%	?	13%
CCc1nnc(NC(=O)CSc2nnc(-c3ccc(NS(=O)(=O)c4ccccc4)cc3)o2)s1	-4%	-7%	17%	30%	2%
CC(=O)Oc1ccc2c(=O)c(/C=N/c3cc(=O)[nH]c(=S)[nH]3)coc2c1	-24%	-20%	20%	35µM*	-23%
O=S(=O)([O-])CCC[n+]1c(/C=C\Nc2ccccc2)oc2ccc(-c3ccccc3)cc21	79µM*	nt	nt	-35%	-3%
CC1=C(C(=O)OCc2ccccc2)C(C2CC2)NC(=O)N1CCCCCC(=O)O (configuration not stated)	nt	nt	nt	nt	2%
O=C1C(NS(=O)(=O)c2ccc(Cl)cc2)=C(N2CCCCC2)C(=O)c2ccccc21	5.6µM*	11µM*	?	10µM*	-2%
C=CCNc1nc(C(=O)OCC(=O)c2ccc(Cl)cc2)cs1	35µM*	50µM*	-38%	50µM*	nt
COC(=O)c1sccc1NC(=O)Nc1cccc([N+](=O)[O-])c1	-6%	-5%	30%	nt	4%
Cc1cc(Br)ccc1OCCCCN1CCC(C)CC1	?	2.5µM*	?	11µM*	-8%
O=C(O)CCCC(=O)NCc1c(Cl)cccc1Sc1ccc(Cl)cc1	3%	-8%	18%	nt	79µM*
O=C(COC(=O)c1cc(=O)[nH]c2ccccc12)Nc1ccc(Cl)c(S(=O)(=O)N2CCOCC2)c1	nt	-31%	29%	nt	nt
O=C(Sc1n[nH]c(=O)[nH]c1=O)c1ccccc1	nt	7.1µM*	?	nt	nt
O=C(O)c1cc2ccccc2c(N=Nc2cccnc2)c1O	?	-32%	?	50µM*	8%
COc1ccc(N=Nc2cnc(C)nc2-c2ccccc2)cc1	20µM*	40µM*	-66%	14µM*	-25%
O=[N+]([O-])c1ccc(Cl)c(S(=O)(=O)/N=C(/Nc2cccnc2)c2ccccc2)c1	nt	-21%	7%	nt	nt
SMILES	BAZ2B block	JMJD2A Tudor inh	HP1b chromo inh	G9a block	Sfp PPTase inh
COC(=O)CC1C(C)(C)C(O)C2CC3=C4CC(O)OC(c5ccoc5)[C@]4(C)CCC3[C@@]1(C)C2=O (some centres not stated)	nt	nt	nt	-42%[2.33 µM]	-6%
O=C(NNc1c(Cl)cccc1Cl)c1cccs1	25%	?	14%	11µM*	6%
NC(=O)NC(=O)COC(=O)c1ccc(OC(F)(F)F)cc1	-3%	-5%	12%	8%	23%
Cc1cccc(Nc2cc(C)nc3ccccc23)c1	-6%	-10%	40%	nt	8%
O=C(N=Nc1c(O)[nH]c2ccc([N+](=O)[O-])cc12)c1ccccc1Cl	56µM*	?	10%	?	?
Cc1cc(C)c(C#N)c(SCC(=O)N2CCN(Cc3ccccc3)CC2)n1	-9%	-10%	39%	?	1%
CCN(CC)c1ccc(CNS(=O)(=O)c2cc3c(cc2C)NC(=O)CO3)cc1	-36%	?	8%[57 µM]	14µM*	nt
C=C(C)C1CC=C(C)/C(=N/NC(=O)c2cccc([N+](=O)[O-])c2)C1 (configuration not stated)	-6%	-3%[57.1 µM]	50%	-47%	-22%
S=C(NCc1ccc(Cl)cc1)NC1CCN(Cc2ccccc2)CC1	-30%	-22%	25%	?	4%
O=C1C(Cl)=C(NC2CCc3ccccc32)C(=O)c2ncccc21 (configuration not stated)	nt	nt	nt	nt	45µM*
NSc1nc(N)c2nc(-c3ccccc3)c(-c3ccccc3)nc2n1	-24%	-31%	2%	6.3µM*	-17%
COc1ccc(N2CCN(C(=O)CCNS(=O)(=O)c3ccc(C)cc3)CC2)cc1	-33%	-19%	30%	50µM*	5%
O=c1c2ccccc2[nH]c(=S)n1CCCN1CCOCC1	-33%	-24%	31%	18µM*	-9%
CCCc1[nH]nc2c1C1(C(=O)N(C(C)C)c3ccccc31)C(C#N)=C(N)O2 (configuration not stated)	-2%	-27%	4%	-26%[12.7 µM]	6%
Cc1ccc(NC2CCCN(C(=O)c3ccoc3)C2)cc1C (configuration not stated)	?	-28%	27%	79µM*	-1%
Cc1ccc(C(=O)NCCCNCCCN(C)C)cn1	?	50µM*	-2%	?	23%
O=C(O)c1cccc(Cn2c(Cl)c(/C=N/NC(=O)c3ccco3)sc2=O)c1	-6%	-1%	45%	-15%	12%
N=C1CCC(=N)c2c1c(O)c1ccccc1c2O	14µM*	14µM*	20µM*	nt	?
CCOC(=O)C1C(=O)CC(C)(O)C(C(=O)OCC)C1c1ccc(N(CC)CC)cc1 (configuration not stated)	-19%	-23%	5%	14µM*	15%
CCOc1cc(C(C(=O)NCC2CCCO2)N(C(=O)Cn2nnc3ccccc32)c2ccc(NC(C)=O)cc2)ccc1O (configuration not stated)	-6%	4%	37%	45µM*	5%
Cc1ccc(-n2c(SCC(=O)O)nc3sc4c(c3c2=O)C(C)CCC4)cc1 (configuration not stated)	0%	-23%	27%	-36%	-1%
